Screening data as filed in PubChem.
Shown are actives, neighbours in structure and some others; about 19% of the full set was active somewhere.
HepG2 viability: qHTS for Inhibitors of TGF-b: Cytotox Counterscreen. 410,000 tested, 0.76% active. HepG2 CAGA-GFP viability, ATP luminescence, 18 h. Potency, µM (doses to about 46.1 µM), for inactives: top-dose activity change, negative = cytotoxicity, actives largely listed as cytotoxic; also: potency is read from the fitted curve at half-maximal effect
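HepG2 CAGA-GFP cells (1000/well, DMEM with 1% FBS) received compound, then TGF-beta at 500 pg/mL final, and were incubated 18 hours at 37 degrees C. Viability was read by CellTiter-Glo luminescence. Media-only wells were set as complete cell-killing and DMSO as no toxicity.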
DT40 TDP1 CPT: qHTS for Inhibitors of human tyrosyl-DNA phosphodiesterase 1 (TDP1): qHTS in cells in presence of CPT | chicken DT40 Tdp1-/-;hTDP1 cells + 20 nM CPT, ATP luminescence, 48 h | Potency, µM (highest dose often 46.2 µM), for inactives: top-dose activity change, negative = growth inhibition, most hits filed as inhibitors | 420,000 tested, 12% active; also: potency is read from the fitted curve at half-maximal effect; % is scaled to controls: 0 for no effect and ±100 for the full control effect; nearly all actives have a fitted effect of over 55% in size
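Chicken DT40 Tdp1-/- cells complemented with human TDP1, 400 cells/well, exposed to compounds plus 20 nM camptothecin for at least 48 h at 37 C; viability read as ATP content by CellTiter-Glo luminescence.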
IL-1B inflam inh: qHTS for Inhibitors of Inflammasome Signaling: IL-1-beta AlphaLISA Primary Screen | THP-1 LPS/ATP IL-1B secretion, AlphaLISA, 16 h; stronger effect = lower value | activity change, % at 57.5 µM | 360,000 tested, 4.7% active | AID 743279, 2014; in the data active = activity change below about -50%; inconclusive = mostly about -30% to -49%; also: % is scaled to controls: 0 for no effect and ±100 for the full control effect
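THP-1 cells pretreated 1 hr with compounds (up to 57.5 uM final), then stimulated with LPS (250 ng/mL final) plus ATP (1.25 mM final); secreted IL-1B measured by AlphaLISA after 16 hr, decreased signal indicating inhibition.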
TGFb SMAD3 inh: qHTS for Inhibitors of TGF-b. Potency, µM (highest dose often 46.1 µM), for the others: at the highest dose activity, negative = inhibition, most hits filed as inhibitors. AID 588855, 2011. HepG2 CAGA-GFP TGF-b/SMAD3 reporter, GFP fluorescence, 18 h; TGF-beta stimulated, 500 pg/mL final. 410,000 tested, 1.2% active; also: potency is read from the fitted curve at half-maximal effect; % is scaled to controls: 0 for no effect and ±100 for the full control effect; nearly all actives have a fitted effect of over 65% in size
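TGF-beta reporter screen: HEPG2 CAGA-GFP, 1% FBS, 500 pg/mL TGF-beta final, 18 h; per-cell GFP summed per well; curves fitted and categorized by class.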
TDP1 block: qHTS Assay for Inhibitors of Tyrosyl-DNA Phosphodiesterase (TDP1) | Tyrosyl-DNA phosphodiesterase 1 (Homo sapiens), Q9NUW8 | Potency, µM (highest dose often 130 µM), without a hit: at the highest dose activity change, negative = inhibition, hits mostly inhibitors | recombinant TDP1, AlphaScreen DNA substrate cleavage | 350,000 tested, 0.28% active; also: potency is read from the fitted curve at half-maximal effect; % is scaled to controls: 0 for no effect and ±100 for the full control effect; nearly all actives have a fitted effect of over 40% in size
Target sequence (Q9NUW8 whole entry, looked up): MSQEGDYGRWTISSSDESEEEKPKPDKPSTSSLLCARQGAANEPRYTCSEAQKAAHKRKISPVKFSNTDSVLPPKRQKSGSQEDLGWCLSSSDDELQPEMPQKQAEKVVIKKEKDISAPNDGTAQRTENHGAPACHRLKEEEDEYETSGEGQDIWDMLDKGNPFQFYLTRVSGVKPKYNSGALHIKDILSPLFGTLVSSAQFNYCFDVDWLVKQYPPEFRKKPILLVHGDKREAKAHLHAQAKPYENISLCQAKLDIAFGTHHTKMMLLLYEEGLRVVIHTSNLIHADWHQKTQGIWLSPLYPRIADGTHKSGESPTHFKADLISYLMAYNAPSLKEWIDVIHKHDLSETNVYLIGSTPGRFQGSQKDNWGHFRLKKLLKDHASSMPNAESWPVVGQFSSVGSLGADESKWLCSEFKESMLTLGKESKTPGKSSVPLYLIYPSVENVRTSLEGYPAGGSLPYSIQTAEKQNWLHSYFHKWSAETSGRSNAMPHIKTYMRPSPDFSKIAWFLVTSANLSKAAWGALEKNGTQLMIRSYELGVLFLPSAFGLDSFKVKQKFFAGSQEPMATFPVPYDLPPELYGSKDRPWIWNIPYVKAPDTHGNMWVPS
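Here, a 5' biotin and 3' phosphotyrosine-FITC DNA oligonucleotide reports Tdp1 activity: intact substrate bridges AlphaScreen beads, while cleavage leaves a 3' phosphate and drops signal. All incubations at room temperature.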
TDP1 cell noCPT: qHTS for Inhibitors of human tyrosyl-DNA phosphodiesterase 1 (TDP1): qHTS in cells in absence of CPT | DT40 Tdp1-/- hTDP1 cells, no CPT, ATP luminescence, 48 h | Potency, µM (highest dose often 46.2 µM), for inactives: at the top dose activity change, negative = growth inhibition, usual class: inhibitors | 420,000 tested, 15% active | AID 686978, 2013; also: potency is read from the fitted curve at half-maximal effect; % is scaled to controls: 0 for no effect and ±100 for the full control effect; nearly all actives have a fitted effect of over 55% in size
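Growth of hTDP1-complemented DT40 Tdp1-knockout cells is measured by ATP luminescence after at least 48 hr compound exposure at 37 °C, with DMSO substituting for the 20 nM CPT used in the parallel screen.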
Starred values were filed as active, the others as inactive; ? = inconclusive; / = no result shown; [ ] = another dose, or the depositor's remark. Unless noted, calls follow the shape of the dose curve; as a rule, active = well fitted curve in the direction sought with a large enough effect; inconclusive = small, poorly fitted or top-dose-only effect, or another doubt; inactive = no such curve, though single readings can be large; an effect the other way counts as inactive or inconclusive.

SMILES	HepG2 viability	DT40 TDP1 CPT	IL-1B inflam inh	TGFb SMAD3 inh	TDP1 block	TDP1 cell noCPT
Cc1ccccc1CS(=O)(=O)Cc1ccc(C(=O)NCCc2ccc(Cl)cc2)o1	-19%	21µM*	/	14µM*	10%	?
COCCCNC(=O)C[C@@H]1C[C@@]2(C(=O)OC)CC(C)(C)CC=C2N(Cc2ccccc2)C1=O	/	?	-28	/	/	-10%
COc1cc(C)ccc1OCC(=O)OCC(=O)c1[nH]c(C)c(C(C)=O)c1C	5%	1%	13	-30%	2%	-20%
O=C(Nc1nnc(COc2ccc(Cl)cc2)s1)c1ccco1	50%	29µM*	?	15%	79µM*	?
CCCN(CCC)CCNC(=O)c1cc(-c2ccc(Br)s2)nc2ccccc12	-21%	18µM*	/	0%	5%	?
CC(C)Cn1cc(NC(=O)Nc2cccc(C(F)(F)F)c2)c2ccccc2c1=O	-32%	21µM*	/	?	0%	?
Cc1ccccc1C1(CC(=O)N2CCCCC2C)CC(=O)N(Cc2cccnc2)C1=O (stereo unspecified)	/	17%[9.04 µM]	/	/	/	?
CCCCCCCCCCCCN1[C@@H](CC(=O)OC)c2cc(C(F)(F)F)ccc2S1(=O)=O	-3%	?	38	4%	/	13µM*
CCOc1ccc(/C=C/C(O)=C2/C(=O)N(C)C3(C)CC2c2ccccc2O3)cc1OC (stereo unspecified)	-9%	5.8µM*	-101*	-19%	0%	8.2µM*
Cc1ccc(OC(=O)c2ccc(S(=O)(=O)N(C)C)cc2)c(-n2nc3ccccc3n2)c1	-13%	-10%	-22	-8%	5%	-18%
Cc1ccc(Cn2c(CO)cnc2SCc2cccc(F)c2)cc1	-27%	?	/	-23%	4%	?
COc1ccc(CN2CCN(C(=O)c3ccco3)CC2)cc1OCc1ccccc1	6%	?	-19	-24%	2%	15µM*
CCOc1ccccc1C1Nc2ccccc2-c2nnc(SCc3ccccc3)nc2O1 (stereo unspecified)	0%	?	/	-18%	/	?
COc1cc(OC)c(NC(=O)N2CCOc3ccc(C)cc32)cc1Cl	-4%	?	/	-2%	6%	?
COc1ccc(CCNc2ccncn2)cc1OC	-4%	-25%	22	7%	7%	-26%
Cc1ccc(N2CCN(c3ccc(C)cc3)C2c2cccnc2)cc1	-15%	23µM*	-86*	?	8%	?
CC(=O)Nc1ccc(N2C(=O)CC(Sc3nc(C)cc(C)n3)C2=O)cc1 (stereo unspecified)	-1%	3%	23	3%	/	7%
O=C(C1COc2ccccc2O1)N1CCN(c2nc3ccc([N+](=O)[O-])cc3s2)CC1 (stereo unspecified)	-3%	?	-7	10%	/	23µM*
Cn1c(=O)[nH]c(=O)c2c1nc(CN1CCN(c3ccccc3F)CC1)n2CCCc1ccccc1	1%	?	-18	-1%	6%	14µM*
O=C(NC1CC1)[C@@H]1CSC2c3ccccc3C(=O)N21 (stereo partly specified)	-6%	8%	-5	-11%	0%	12%
Cc1cc(NC(=O)C(Cl)c2ccccc2)no1 (stereo unspecified)	0%	7.3µM*	-83*	-11%	1%	?
O=C(COc1ccc(Cl)cc1)Nc1ccc(C(=O)NCc2cccnc2)cc1	-27%	12µM*	0	0%	-1%	9.2µM*
CC1(C)OC(=O)C2(Cc3ccc(Cl)cc3N3CCCCC32)C(=O)O1 (stereo unspecified)	17%	4%	/	1%	1%	-20%
COc1ccc(-n2ncc(C(=O)N3CCN(c4ccc(F)cc4)CC3)c2C)cc1	-27%	-29%	/	-10%	/	?
COc1ccc(C2C=C(c3ccccc3)Nc3nc(NC(C)=O)nn32)cc1 (stereo unspecified)	-18%	-27%	/	0%	-3%	?
SMILES	HepG2 viability	DT40 TDP1 CPT	IL-1B inflam inh	TGFb SMAD3 inh	TDP1 block	TDP1 cell noCPT
Cc1onc(-c2ccccc2)c1C(=O)NCCN1Cc2ccccc2OC(c2ccsc2)C1 (stereo unspecified)	/	-1%[9.04 µM]	/	/	/	15µM*
COc1ccc(NC(=O)CC2C(=O)N(c3ccc(Cl)cc3)C(=S)N2CCc2ccncc2)cc1 (stereo unspecified)	-45%	?	-2	?	5%	?
COc1ccc(C(=O)COC(=O)CCN2C(=O)C3C4C=CC(C5CC45)C3C2=O)cc1 (stereo unspecified)	0%	?	0	3%	4%	-10%
COc1ccccc1C1CCN(Cc2cccc3ccccc23)CC1	-44%	?	10	-23%	/	16µM*
O=C1c2ccccc2NC(c2cccc([N+](=O)[O-])c2)N1CCc1ccccc1 (stereo unspecified)	-11%	-22%	-83*	-28%	8%	?
O=C(Nc1ccc(S(=O)(=O)NC2CCCCC2)cc1)c1ccc(Br)o1	-46%	?	?	?	1%	?
COc1ccc(-c2onc(C)c2C)cc1S(=O)(=O)NCC1CCN(Cc2ccccc2F)CC1	-41%	?	/	-34%	5%	?
CCOC(=O)C1(C(=O)OCC)COC(=O)C1CN1Cc2cc3ccccc3nc2C1 (stereo unspecified)	-80%	10µM*	0	?	/	9.2µM*
Cc1ccc(NC(=O)C2CCCN(c3ncnc4onc(C)c34)C2)cc1Cl (stereo unspecified)	-31%	10µM*	/	?	2%	16µM*
Cc1cccc(OCC(=O)NCc2ccc3c(c2)CCN3C(=O)c2ccc(Cl)cc2)c1	0%	-4%	/	7%	6%	-5%
Cc1ccccc1Nc1nc(-c2sc(NC(=O)c3ccccc3)nc2C)cs1	/	/	/	/	6%	/
O=C(Nc1ccc2ncccc2c1)c1ccccc1	-2%	?	29	-3%	/	?
CSC(=S)N/N=C/c1ccccc1	-26%	?	25	-13%	8%	?
Cc1ccc(NC(=O)COC(=O)c2ccc(CN3CCCC3=O)cc2)cc1C	2%	-3%	13	0%	-12%	9%
COc1ccc(CNC(c2ccccc2)c2ccc(Cl)cc2)cc1 (stereo unspecified)	-10%	?	31	0%	?	16µM*
